# Source: PubChem BioAssay AID1486 (The Scripps Research Institute Molecular Screening Center, 2009)
# In all, about 220,000 compounds went through this assay and about 2,400 (1.1%) were called active. Only a selection was taken, and actives are over-represented in it overall. Unmarked numbers belong to inactive results.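 How the source made its calls: active means inhibition above a per-campaign cutoff, the mean inhibition of all tested compounds plus 3 SD (cut at about 27% in these data); inactive means the rest.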
# Experiment: growth loss in parental Ba/F3 cells – cell-based, murine pro-B, CellTiter-Glo luminescence, counter-screen for JAK2V617F inhibitor project (AID 1486);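 further: 0% = DMSO wells and 100% = JAK Inhibitor I control wells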
# Details: Ba/F3 parental viability, CellTiter-Glo ATP luminescence; at 5.6 µM; stronger effect = higher value
row,SMILES,inhibition
1,Cc1cc(Nc2ccc(Cl)cc2)nc(N2CCOCC2)n1,-1.08%
2,CCOC(=O)N1CCN(S(=O)(=O)c2ccc(C(=O)Nc3ccc(F)cc3F)cc2)CC1,53.5% (active)
3,CCCc1ccc(C(=O)[C@@H]2[C@@H](C(C)=O)N3c4ccc(F)cc4C=C[C@@H]3[C@@]23C(=O)Nc2ccccc23)cc1,-6.87%
4,O=C(COC(=O)CCCNC(=O)c1ccc(Cl)cc1)Nc1cc(Cl)ccc1Cl,2.29%
5,CCOc1ccccc1Oc1cn[nH]c1-c1ccc(OC)cc1O,94.7% (active)
6,Cc1cc(Oc2ccccc2)nc(N2CCOCC2)n1,2.47%
7,C[C@@H]1C[C@@H]2O[C@H]2/C=C\C=C\C(=O)Cc2c(Cl)c(O)cc(O)c2C(=O)O1,104% (active)
8,CCOc1ccccc1C(=O)NCc1ccco1,4.63%
9,Cc1ccccc1-c1nc(C#N)c(NCc2ccco2)o1,11.3%
10,C[C@@H](C(=O)N1CCNCC1)n1cc(CCC(=O)O)nn1,-3.7%
11,COc1ccc(CC(NC(C)=O)C(=O)NC2CCN(C(=O)C3CC3)CC2)cc1OC (configuration not stated),-2.26%
12,N#CC1=C(N)Oc2[nH]c(=S)[nH]c(=O)c2C12C(=O)Nc1ccccc12 (configuration not stated),1.28%
13,Nc1nc(Sc2ncccc2[N+](=O)[O-])n[nH]1,-0.31%
14,O=C1CC(c2ccccc2)CC(O)=C1C=NCCN1CCOCC1 (configuration not stated),2.34%
15,CCCn1c(SCC(=O)Nc2ccc(C)c(S(=O)(=O)N3CCOCC3)c2)n[nH]c1=O,4.59%
16,O=C(N/N=C/c1coc2ccccc2c1=O)c1cc2ccccc2o1,4.3%
17,COc1ccc(NC(=O)/C(Cl)=C(/Cl)S(=O)Cc2ccc(C)cc2)cn1 (configuration not stated),103% (active)
18,O=C(NNC(=O)c1cnccc1C(F)(F)F)c1ccc(Cl)cc1,-1.83%
19,O=C(Nc1nc2ccc([N+](=O)[O-])cc2s1)c1ccncc1,-4.75%
20,CCN1/C(=C/C(=S)Nc2ccccc2)Sc2ccccc21,0.08%
21,O=C(O)CC1=C(Nc2ccccc2)C(=O)N(c2ccccc2)C1c1ccc(Cl)cc1 (configuration not stated),1.11%

row,SMILES,inhibition
1,CSc1ccc(/C=N/NC(=O)c2cccc(Cl)c2)cc1,1.81%
2,NS(=O)(=O)c1ccc(NC(=S)NC(=O)c2cccc(Br)c2)cc1,7.4%
3,O=C(Cn1c(COc2ccccc2)nc2ccccc21)Nc1cc(Cl)c(Cl)cc1Cl,2.68%
4,C/C(=N\N1CCN(Cc2ccc(C)cc2)CC1)c1ccco1,3.54%
5,COc1ccccc1NC1=NC(c2ccc(Cl)cc2)N=C(N)N1 (configuration not stated),81.1% (active)
6,Cc1ccc(C(C)C)cc1OCCN1CCCC1,5.38%
7,COC(=O)C(C)NC(=O)COc1ccc2ccccc2c1 (configuration not stated),1.41%
8,Cc1cc(C)c2nc(SCC(=O)N(C)C3CCS(=O)(=O)C3)cc(C)c2c1 (configuration not stated),2.01%
9,N#Cc1ccccc1NC(=O)c1cccc(COc2ccc(Cl)cc2Cl)c1,1.93%
10,Cc1ccc(OCC(=O)Nc2ccc(S(=O)(=O)Nc3ccccn3)cc2)cc1,0.56%
11,O=C(CSc1ccc(C(F)(F)F)cc1[N+](=O)[O-])NCCOc1ccccc1,3.21%
12,O=C(Nc1cccc(S(=O)(=O)NC2=NCCC2)c1)C1CCCCC1,-1.01%
13,O=S(=O)(c1ccc(Br)cc1)n1ccc2ccccc21,36.7% (active)
14,O=C(/C=C/c1ccc(OCc2c(F)cccc2Cl)cc1)N1CCOCC1,67.9% (active)
15,COc1ccc(Cl)cc1CSc1ncn[nH]1,-3.75%
16,CC1CCN(c2c(NCc3ccc(C(=O)NCc4ccccc4)cc3)c(=O)c2=O)CC1,-0.24%
17,COC(=O)CCNC(=O)c1ccc2[nH]c(C)c(C)c2c1,3.29%
18,CC(=O)NC(=S)Nc1ccc(NC(=S)NC(=O)c2ccc([N+](=O)[O-])cc2)cc1,-2.36%
19,COc1ccc(Cl)cc1NC(=O)NC(C)C(C)(C)C (configuration not stated),2.98%
20,C=C(C)Cn1c(SCC(=O)NCc2ccco2)nc2sc3c(c2c1=O)CCC3,1.93%
21,O=C(c1cccnc1)N(c1cc2sc(=O)oc2c2ccccc12)S(=O)(=O)c1ccccc1,12.4%

row,SMILES,inhibition
1,COC(=O)c1ccc(Cc2ccccc2)o1,1.87%
2,O=C(O)CCC(=O)Nc1nc2ccc([N+](=O)[O-])cc2s1,3.87%
3,COc1cccc(CC2(CO)CCCN(Cc3nc(-c4cccs4)oc3C)C2)c1 (configuration not stated),10.4%
4,Cc1ccc(C(=O)COc2cccc(NC(=O)c3ccco3)c2)cc1,95.5% (active)
5,CCCCNS(=O)(=O)c1ccc(S(=O)(=O)n2cnc3ccccc32)cc1,1.68%
6,CCN1/C(=C\c2ccc3ccccc3[n+]2CC)Sc2cc(C)ccc21,88.7% (active)
7,Nc1scc[n+]1Cc1cccc2cccnc12,-7.17%
8,COc1cc(Cl)c(C)cc1NC(=O)[C@@H]1CCCN1C(=O)c1cccs1,6.13%
9,COC(=O)C1=C(N)Oc2c(oc(CO)cc2=O)C1c1c(F)cccc1Cl (configuration not stated),1.36%
10,COc1ccc(Nc2oc(-c3ccccc3Cl)nc2C#N)cc1,29.4% (active)
11,CC1=C/C(=N\S(=O)(=O)c2ccccc2)C(C(C)C)=CC1=O,5.54%
12,Cc1ccccc1OCC(=O)Nc1nc(C)c(C(=O)N(C)C)s1,7.55%
13,Cc1ccc(NC(=O)Cn2nc(C)c3ccccc3c2=O)c(C)c1,4.31%
14,COn1c(=O)c(=O)n(OC)c2ccccc21,3.35%
15,CN1/C(=C\C(=O)c2oc3ccccc3c2N)C(C)(C)c2ccccc21,10.9%
16,COC(=O)c1ccc(CN2CCN(CCCc3ccccc3)C(CCO)C2)cc1 (configuration not stated),4.68%
17,CCOC(=O)N1CCN(C(=O)C2CCN(c3ncnc4c3sc3cccc(F)c34)CC2)CC1,40.6% (active)
18,Cc1ccc2cc(/C=N/NC(=O)[C@@H]3CCCN3)c(Cl)nc2c1,0.27%
19,COc1ccc(Nc2cc(C)nc(-n3nc(C)cc3C)n2)cc1,78% (active)
20,CCCC1=Nc2cc(C(=O)NCc3ccco3)ccc2Sc2ccccc21,80.2% (active)
